# High-throughput results from PubChem.
# LANA-H2A inh: blocks KSHV LANA binding to histone H2A/H2B | Q9QR71 | cell-free LANA-H2A/H2B peptide, fluorescence polarization | inhibition, % (test concentration not listed) | 320,000 compounds, 0.6% hits | AID 2629; in the data active = inhibition mostly above about 10%, no sharp cut-off; inactive = mostly below about 6.7%
# NOD2 RIPK2 PPI: inhibitors of human NOD2-RIPK2 interaction | inhibition, % at 4.98 µM | CHO BLA complementation NOD2-RIPK2, CCF4 ratio | AID 624267 | 360,000 compounds, 0.38% hits | O43353; in the data active = inhibition above about 21%;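 note: 0% = vehicle only and 100% = reference blocker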
# TLR4 MyD88 comp: inhibitors of human TLR4-MyD88 binding; O00206+Q99836; HeLa CL3-4 TLR4/MyD88 BLA complementation, FRET ratio; inhibition, % at 8.4 µM; 200,000 compounds, 0.18% hits; AID 861; in the data active = inhibition above about 25%;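 note: 0% = vehicle and 100% = reference inhibitor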
# TLR9-MyD88 inh: inhibitors of human TLR9-MyD88 binding; inhibition, % at 4.98 µM; CHO BLA complementation TLR9-MyD88, CCF4 FRET ratio; Q9NR96+Q99836; AID 504734; 340,000 compounds, 0.21% hits;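 active = inhibition above the mean over all tested compounds plus 3 SD, cut at about 21% in these data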;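 note: 0% = DMSO only wells and 100% = clavulanate BLA inhibitor control wells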
# Rtt109 HAT inh: C. albicans Rtt109 histone acetyltransferase inhibition; Q5AAJ8; AID 540336; inhibition, % at 34.9 µM; purified Rtt109/Vps75, ThioGlo CoA-SH fluorescence, 4 h; 330,000 compounds, 0.16% hits;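 active = inhibition of at least 50% in every replicate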
# HTR2A ag: activates the mouse 5-HT2A serotonin receptor | P35363 | CHO-K1 mHTR2A beta-arrestin complementation, luminescence; percent of 30 µM serotonin response | activation, % at 7.6 µM | 360,000 compounds, 0.66% hits | AID 624169;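 active = activation above a run cutoff, the mean activation of all tested compounds plus 3 SD, cut at about 14% in these data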;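 note: 0% = plate median of compound wells and 100% = 30 µM serotonin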
# Target sequence (P35363 whole entry, looked up): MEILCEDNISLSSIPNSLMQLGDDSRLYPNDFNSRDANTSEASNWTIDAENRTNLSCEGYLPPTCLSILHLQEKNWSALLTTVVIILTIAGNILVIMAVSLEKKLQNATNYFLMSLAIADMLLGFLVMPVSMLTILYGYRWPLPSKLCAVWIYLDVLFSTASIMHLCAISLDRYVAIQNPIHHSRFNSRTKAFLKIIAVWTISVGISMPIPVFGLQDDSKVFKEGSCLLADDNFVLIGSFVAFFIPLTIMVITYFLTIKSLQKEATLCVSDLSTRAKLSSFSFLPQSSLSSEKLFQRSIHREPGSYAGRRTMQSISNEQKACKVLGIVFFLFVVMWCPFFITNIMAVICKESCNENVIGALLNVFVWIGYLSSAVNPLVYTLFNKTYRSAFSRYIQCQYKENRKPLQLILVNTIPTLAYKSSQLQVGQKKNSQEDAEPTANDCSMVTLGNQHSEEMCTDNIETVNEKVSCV
# TLR9-MyD88 conf: TLR9-MyD88 interaction inhibition, confirmation. shares compounds with TLR9-MyD88 inh. 680 compounds, 51% hits. inhibition, % at 4.98 µM. AID 540250. CHO TLR9/MyD88 BLA complementation, CCF4 FRET ratio;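 active = mean inhibition across three repeats above about 21% taken from the earlier screen, limit read from the data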;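 note: blue over green emission ratio reports constitutive TLR9 MyD88 association via BLA complementation; 0% = DMSO vehicle wells and 100% = clavulanate BLA inhibitor wells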
# BLA nonselective: counter-screen for TLR9-MyD88 inhibitors: non-selective beta-lactamase inhibitors | CHO-BLA cells, CCF4 FRET ratio, BLA reporter | shares compounds with TLR9-MyD88 inh | AID 540251 | inhibition, % at 4.98 µM | 680 compounds, 7% hits;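 active = mean inhibition above a 50% cutoff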;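 note: counterscreen of TLR9-MyD88 hits on CMV-driven BLA in CHO-K1 cells; 0% = DMSO alone and 100% = clavulanate blocking BLA; higher means less blue over green ratio so more BLA blockade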
# TLR9 CHO cytotox: counter-screen for TLR9-MyD88 inhibitors: cytotoxicity in CHO cells. shares compounds with TLR9-MyD88 inh. luminescence. inhibition, % at 4.98 µM. 680 compounds, 39% hits; in the data active = inhibition above about 11%
# * hit, by the source's call; · = no result given. Sampled rows, rich in hits. Any-hit rate of the full collection: about 1.8%.
SMILES,LANA-H2A inh,NOD2 RIPK2 PPI,TLR4 MyD88 comp,TLR9-MyD88 inh,Rtt109 HAT inh,HTR2A ag,TLR9-MyD88 conf,BLA nonselective,TLR9 CHO cytotox
Oc1ccc(Cl)cc1/C=C/c1ccc2cccc(O)c2n1,·,5,-4,13,11,-3,·,·,·
Cc1ccsc1C1C=C(c2cccc(Br)c2)Nc2ncnn21 (stereo unspecified),10,20,0,28*,-349,2,5,2,7
O=C(CN1C(=O)NC2(CCCC2)C1=O)NCCc1ccc(F)cc1,-2,-4,·,15,2,2,·,·,·
O=C(Nc1c2c(nn1-c1ccccc1)CS(=O)(=O)C2)c1ccccc1Br,4,9,·,23*,-1,-3,8,10,-1
Cc1ccc(-c2nc3c(Cl)cc(C(F)(F)F)cn3c2Cc2ccccc2)cc1,·,-15,·,·,·,0,·,·,·
O=C(COC(=O)CN1C(=O)c2ccccc2C1=O)NC1CCCC1,-1,-1,·,-6,0,0,·,·,·
O=C(CSc1nncs1)Nc1nccs1,2,0,·,26*,-3,2,0,-2,-1
O=C(CN1C(=O)/C(=C/c2ccccc2)SC1=S)NC1CCS(=O)(=O)C1 (stereo unspecified),0,-18,·,21*,1,0,3,2,2
Cc1cc(NC(=O)c2c([N+](=O)[O-])cnn2C)no1,5,-9,-13,34*,7,4,3,-6,0
c1ccc(-c2cnn3c(-c4ccccc4)c(-c4ccccc4)nc3n2)cc1,·,9,13,23*,-2,0,60*,58*,-3
CCc1ccc(CN(C)C(=O)c2cc(COc3cccc4cnccc34)on2)cc1,-2,7,·,17,22,-3,·,·,·
Cc1ccc(NC(=O)/C(CN(C)C)=N\O)cc1,-1,13,17,24*,24,4,6,8,0
CN(C)/C=C1\C=C2C(=O)c3ccccc3N2C1=O,150*,1,·,23*,-258,-3,7,8,-1
COc1ccc(N2CCN(C(=O)C(=O)c3cccc([N+](=O)[O-])c3)CC2)cc1,·,-4,·,·,·,-1,·,·,·
CCOC(=O)Cc1csc(/N=C/c2c(O)n(-c3ccccc3C(F)(F)F)c(=O)c3ccccc23)n1,4,9,18,22*,2,4,8,9,10
Cc1c(C(=O)N2CCCCC2)c(S(=O)(=O)N(C)Cc2ccccc2)c(C)n1C,6,-14,·,-14,3,-5,·,·,·
Nc1cccc2c1C(=O)N(C(=O)c1ccc(Cl)c(S(=O)(=O)N3CCCCCC3)c1)C2=O,2,17,19,28*,-195,-1,8,13,2
O=C(NCCCl)NNc1c(Cl)cc(Cl)cc1Cl,2,-1,-13,22*,2,2,2,0,3
Cn1c(CNC(=O)CCNC(=O)c2ccccc2)cc(=O)n(C)c1=O,-2,3,·,26*,-3,10,2,2,0
CC1(c2nc3ccccc3[nH]2)c2ccccc2C(=O)N1Cc1ccccn1 (stereo unspecified),·,-9,·,·,·,7,·,·,·
CCC1=C(OC(=O)N(CC)CC)N2C(=O)OC(=NCCc3c[nH]c4ccccc34)[C@]2(Cc2ccccc2)[C@H]2C1=CC[C@H]1C(=O)NC(=O)[C@H]12,6,-9,·,-5,11,-1,·,·,·
CCn1nnnc1SCC(=O)N1c2ccccc2Sc2ccccc21,1,1,-1,7,1,-2,·,·,·
O=C(O)c1sccc1S(=O)(=O)c1ccccc1,0,2,-1,-28,3,8,·,·,·
COC(=O)c1ccc(NC(=O)c2ccc3c(c2)NC(=O)C2CCCN32)cc1 (stereo unspecified),-5,·,·,·,·,·,·,·,·
COc1cccc(C(C)(O)c2nc(-c3cccc4cccnc34)cs2)c1 (stereo unspecified),·,-14,·,·,·,1,·,·,·
SMILES,LANA-H2A inh,NOD2 RIPK2 PPI,TLR4 MyD88 comp,TLR9-MyD88 inh,Rtt109 HAT inh,HTR2A ag,TLR9-MyD88 conf,BLA nonselective,TLR9 CHO cytotox
CC(C)[C@@H]1Cc2[nH][nH]c(=O)c2[C@H](C(C)C)O1,·,-8,·,·,·,4,·,·,·
COc1ccccc1NS(=O)(=O)c1cccc(NC(=O)C2CC(=O)N(Cc3ccccc3)C2)c1 (stereo unspecified),0,-10,0,24*,6,0,-2,0,1
CCN1CCN(Cc2c(O)ccc3c2O/C(=C\c2ccc(C)cc2)C3=O)CC1,7,16,10,21*,-279,-2,10,14,1
O=C1CCCCCC1C1(O)C(=O)Nc2ccccc21 (stereo unspecified),-8,-3,13,32*,-7,-1,1,0,1
COC(=O)c1ccc(-n2c(C)ccc2-c2ccccc2)cc1,-3,-2,1,-8,-12,0,·,·,·
CCN(C(=O)COC(=O)c1cccc(S(=O)(=O)NCc2ccccc2)c1)c1ccccc1,·,19,·,22*,6,-13,5,9,3
C#CCOCCOCCOCCNc1nc(N2CCN(C(=O)CCCCCCCCCCNC(=O)[C@H](CCCCN)n3cc(C[C@@H](C)CC)nn3)CC2)nc(N2CCN(C(=O)CCCCCCCCCCNC(=O)[C@H](CCCCN)n3cc(C[C@@H](C)CC)nn3)CC2)n1,-18,35*,·,52*,6,2,29*,17,43*
CC(C)NC(=S)N/N=C/c1cc(Br)ccc1O,1,15,19,21*,-2,7,16,9,4
CC(=O)c1cccc(NC(=S)NC2CCCCCCC2)c1,1,-3,·,5,7,-4,·,·,·
O=C1C(Cl)=C(NCCc2ccccc2)C(=O)c2ccccc21,·,1,·,21*,7,-3,50*,5,98*
NC(=O)c1ccc(-c2ccc(Br)cc2)o1,1,-1,0,-1,-11,0,·,·,·
Nc1nnnn1/N=C/c1cc(Cl)ccc1O,3,20,·,28*,0,2,10,11,0
CCOC(=O)COc1ccc(/C=C/[N+](=O)[O-])c(OCC(=O)OCC)c1,-3,1,11,22*,-14,-3,13,-2,28*
